# Results taken from PubChem BioAssay (Tox21).
# Records with an inconclusive call do not appear. The source made the active and inactive calls. Unless noted, calls follow the shape of the dose curve; as a rule, active = well fitted cell-killing curve with a large enough effect in the repeat runs; inconclusive = weak or mixed curves; inactive = no such curve, though single readings can be large or run the other way.
# System: not listed separately
# Experiment: qHTS assay to identify small molecule agonists of the peroxisome proliferator-activated receptor delta (PPARd) signaling pathway - cell viability counter screen (AID 743211); also: nearly all actives have a fitted effect of over 55% in size
# Conditions: PPARd-bla HEK293H viability, CellTiter-Glo luminescence, 17 h; series mostly up to 62.6 µM; activity change, negative = cytotoxicity: at the top concentration
# Outline: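 Luminescent ATP viability assay (CellTiter-Glo, 30 min RT) in UAS-bla HEK293H cells carrying the PPAR delta reporter construct, 3000 cells/well, after a 17 h compound treatment at 37 C.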
# % is scaled to controls: 0 for no effect and ±100 for the full control effect.
row,Compound,"activity change, negative = cytotoxicity"
1,O=C[C@H](O)[C@@H](O)[C@H](O)[C@H](O)CO,1.56% (inactive)
2,C[N+](C)(C)CCCCCC[N+](C)(C)C,-0.38% (inactive)
3,CCCCOCCOCCOCCCC,1.72% (inactive)
4,CCCCCSCCCCC,3.48% (inactive)

# Target: Peroxisome proliferator-activated receptor delta (Homo sapiens) (UniProt Q03181)
# Sequence (Q03181 whole entry, looked up): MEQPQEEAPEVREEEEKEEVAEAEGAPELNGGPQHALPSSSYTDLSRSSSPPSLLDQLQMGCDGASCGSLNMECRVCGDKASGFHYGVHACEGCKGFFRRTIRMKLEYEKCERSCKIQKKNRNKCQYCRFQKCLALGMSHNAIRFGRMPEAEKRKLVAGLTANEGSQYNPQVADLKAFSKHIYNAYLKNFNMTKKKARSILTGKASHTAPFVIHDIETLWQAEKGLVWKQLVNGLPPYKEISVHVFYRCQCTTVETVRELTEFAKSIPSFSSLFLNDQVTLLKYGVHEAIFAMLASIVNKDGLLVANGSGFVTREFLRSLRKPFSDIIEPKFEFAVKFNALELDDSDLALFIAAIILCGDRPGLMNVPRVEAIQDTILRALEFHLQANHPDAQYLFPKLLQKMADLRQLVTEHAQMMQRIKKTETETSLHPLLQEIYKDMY
# Experiment: qHTS assay to identify small molecule agonists of the peroxisome proliferator-activated receptor delta (PPARd) signaling pathway (AID 743212; calls by dose curve)
# Conditions: HEK293H PPARd-UAS-bla, beta-lactamase FRET ratio, 17 h; series mostly up to 62.6 µM; activation: at the top concentration
# Outline: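 Read-out: beta-lactamase FRET fluorescence after 2 h room-temperature incubation with LiveBLAzer B/G substrate. Cells were HEK293H carrying a UAS-bla reporter for PPARd, treated at 37 C with DMSO-dissolved compounds.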
row,Compound,activation
1,CN1CCC(=C2c3ccccc3CC(=O)c3sccc32)CC1,-1.07% (inactive)
2,O=c1cc(-c2ccccc2)oc2ccccc12,1.92% (inactive)
3,OC(CCN1CCCCC1)(c1ccccc1)C1CC2C=CC1C2 (stereo not drawn),-2.12% (inactive)
4,N#Cc1ccc(C2CCCc3cncn32)cc1 (stereo not drawn),3.94% [at 29.1 µM] (inactive)
5,COCCCOCCCOC,-0.0717% (inactive)
6,c1ccc([C@H]2CN3CCSC3=N2)cc1,7% (inactive)
7,NS(=O)(=O)c1ccccc1Cl,-1.25% (inactive)
8,O=C1NC(=O)[C@@]2(CCOc3ccc(F)cc32)N1,-3.19% (inactive)
9,CCC=O,-5.98% [at 81.1 µM] (inactive)
10,OC1CCCCC1c1ccccc1 (stereo not drawn),-2.7% (inactive)
11,CC/C=C\CC/C=C/CO,-0.472% (inactive)
12,O=[N+]([O-])c1ccc(F)cc1F,0.0985% [at 81.1 µM] (inactive)
13,C/C=C(\C)C#N,-0.0184% (inactive)
14,C1OCOCO1,-3.13% [at 81.1 µM] (inactive)
15,NC(CSCC(=O)O)C(=O)O (stereo not drawn),-1.2% (inactive)
16,O=C(O)Cc1ccc(CCNS(=O)(=O)c2ccc(Cl)cc2)cc1,1% (inactive)
17,O=C(O)CNC(=O)c1ccc([N+](=O)[O-])cc1,1.36% (inactive)
18,CCCN1CCCC[C@H]1C(=O)Nc1c(C)cccc1C,-1.77% (inactive)
19,CCC(=O)OC(C)c1ccccc1 (stereo not drawn),-0.414% (inactive)
20,CC(C)(C)c1nnc(NS(=O)(=O)c2ccccc2)s1,1.45% (inactive)
21,OCCCC1CCCCC1,7.3% (inactive)
22,Nc1c[n+](N2CCOCC2)no1,2.2% (inactive)
23,O=C(O)COc1nn(Cc2ccccc2)c2ccccc12,-4.27% (inactive)
24,Cc1ccc(C#N)cc1,0.533% (inactive)
25,N=C(N)c1ccc2cc(OC(=O)c3ccc(N=C(N)N)cc3)ccc2c1,5.68% (inactive)
26,C[N+](C)(C)CCCCCC[N+](C)(C)C,0.147% (inactive)
27,CCCCOCCOCCOCCCC,2.87% (inactive)
28,CCCCCSCCCCC,1.19% (inactive)

# System: not listed separately
# Experiment: qHTS assay to identify small molecule antagonists of the peroxisome proliferator-activated receptor delta (PPARd) signaling pathway - cell viability counter screen (AID 743213); also: nearly all actives have a fitted effect of over 50% in size
# Conditions: PPARd-bla HEK293H viability, CellTiter-Glo luminescence, 17 h; series mostly up to 62 µM; viability change, negative = cytotoxic: at the top concentration
# Outline: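 Luminescence from CellTiter-Glo, added after the bla read and incubated 30 min at room temperature, gives viability of HEK293H PPARd-bla cells exposed to compounds for 17 h at 37 C with 300 nM L165041.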
row,Compound,"viability change, negative = cytotoxic"
1,N#Cc1ccc(C2CCCc3cncn32)cc1 (stereo not drawn),-6.14% [at 28.9 µM] (inactive)
2,COCCCOCCCOC,6.36% (inactive)
3,c1ccc([C@H]2CN3CCSC3=N2)cc1,-23.8% (inactive)
4,NS(=O)(=O)c1ccccc1Cl,1.52% (inactive)
5,O=C1NC(=O)[C@@]2(CCOc3ccc(F)cc32)N1,-4.22% (inactive)
6,CCC=O,-10.8% [at 80.4 µM] (inactive)
7,OC1CCCCC1c1ccccc1 (stereo not drawn),-3.88% (inactive)
8,CC/C=C\CC/C=C/CO,6.89% (inactive)
9,O=[N+]([O-])c1ccc(F)cc1F,3.78% [at 80.4 µM] (inactive)
10,C/C=C(\C)C#N,3.95% (inactive)
11,C1OCOCO1,-8.97% [at 80.4 µM] (inactive)
12,NC(CSCC(=O)O)C(=O)O (stereo not drawn),1.33% (inactive)
13,O=C(O)Cc1ccc(CCNS(=O)(=O)c2ccc(Cl)cc2)cc1,-6.04% (inactive)
14,CCC(=O)OC(C)c1ccccc1 (stereo not drawn),18.4% (inactive)
15,CC(C)(C)c1nnc(NS(=O)(=O)c2ccccc2)s1,1.79% (inactive)
16,N[C@H]1CN(c2c(F)cc3c(=O)c(C(=O)O)cn(C4C[C@H]4F)c3c2Cl)CC12CC2 (stereo partly drawn),2.68% (inactive)
17,C=CCCCCCCCCC=O,-0.978% (inactive)
18,OCCCC1CCCCC1,7.17% (inactive)
19,Nc1c[n+](N2CCOCC2)no1,9.3% (inactive)
20,O=C(O)COc1nn(Cc2ccccc2)c2ccccc12,8% (inactive)
21,Cc1ccc(C#N)cc1,12.2% (inactive)
22,N=C(N)c1ccc2cc(OC(=O)c3ccc(N=C(N)N)cc3)ccc2c1,-12.5% (inactive)
23,CCCCC/C=C\CCC=O,5.72% (inactive)
24,O=C[C@H](O)[C@@H](O)[C@H](O)[C@H](O)CO,-0.0915% (inactive)
25,C[N+](C)(C)CCCCCC[N+](C)(C)C,3.11% (inactive)
26,CCCCOCCOCCOCCCC,-8.72% (inactive)
